According to PubChem BioAssay (NCI):
The panel holds about 79,000 compounds, 15% with a hit somewhere; the sample as a whole holds those more often. Unmarked numbers belong to inactive results. Active and inactive are the calls of the source. Cut-off read from the data, not from the text of the source: active = growth inhibition above about 70%; inactive = the rest.

Assays:
[1] = NCI Yeast Anticancer Drug Screen. Data for the rad50 strain (AID 155);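 note: 0% = growth of vehicle-only cultures of the same strain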; settings: S. cerevisiae rad50 strain growth inhibition; at 50.0 µM; hits give high values
Procedure, shortened: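 Readout: growth inhibition relative to vehicle-treated cultures. Compound exposure was carried out in a genetically defined yeast strain deficient in DNA damage repair.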

[2] = NCI Yeast Anticancer Drug Screen. Data for the mec2-1 strain (AID 157); settings: S. cerevisiae mec2-1 strain, at 50.0 µM, hits give high values
Procedure, shortened: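 Each compound was tested on mec2-1 yeast, a strain altered in DNA damage repair or cell cycle control. Growth inhibition is reported relative to vehicle.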

[3] = NCI Yeast Anticancer Drug Screen. Data for the sgs1 mgt1 strain (AID 161);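 note: 0% = growth of cultures given vehicle only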; settings: S. cerevisiae sgs1 mgt1 strain, at 50.0 µM, hits give high values
Procedure, shortened: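 Mutant yeast exposed to compound; growth scored against vehicle-only wells.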

[4] = NCI Yeast Anticancer Drug Screen. Data for the cln2 rad14 strain (AID 165);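 note: 0% = growth equal to vehicle treated cultures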; settings: S. cerevisiae cln2 rad14 strain, at 50.0 µM, hits give high values
Procedure, shortened: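 Test compounds were added to cln2 rad14 yeast cultures; inhibition of growth was then determined by comparison with vehicle treatment.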

[5] = NCI Yeast Anticancer Drug Screen. Data for the bub3 strain (AID 167); settings: S. cerevisiae bub3 mutant strain, at 50.0 µM, hits give high values
Procedure, shortened: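 Readout: yeast growth inhibition, expressed relative to vehicle-only wells. The test organism is a mutant strain from a panel with lesions in DNA repair or checkpoint genes.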

[6] = NCI Yeast Anticancer Drug Screen. Data for the mlh1 rad18 strain (AID 175); settings: S. cerevisiae mlh1 rad18 strain growth inhibition; at 50.0 µM; hits give high values
Procedure, shortened: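 Inhibition values reflect reduced growth of mutant yeast versus vehicle-treated controls following compound exposure; the mutations affect DNA damage repair.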

Compound	growth inhibition [1]	growth inhibition [2]	growth inhibition [3]	growth inhibition [4]	growth inhibition [5]	growth inhibition [6]
COC1OCC2OC3(CCCCC3)OC2C1SCc1ccccc1 (configuration not stated)	8.05%	-9.85%	10.8%	-7.4%	-10.4%	-5.25%
Nc1nc(I)nc2c1ncn2C1OC(COS(N)(=O)=O)C(O)C1O (configuration not stated)	67%	67.5%	40.9%	63.6%	43.9%	78.3% (active)
Cc1ccc2c(c1)NC(C1Nc3cc(C)ccc3O1)O2 (configuration not stated)	-0.3%	-6.8%	-1.25%	-46.5%	-16.9%	-12.2%
CCC(SC(CC)(CC(C)C)C(N)=O)C(N)=O (configuration not stated)	4.1%	-5.65%	15.8%	-53%	6.9%	-14.4%
COc1cccc(NC(N)=O)c1	-15.5%	-14.2%	-9.3%	-9.5%	-10.1%	-19.4%
O=[N+]([O-])c1ccc(N/N=C2/CC3=C2CCCCCCCCCC3)c([N+](=O)[O-])c1	-6.35%	-4.95%	11%	-14.2%	-2.15%	-13.4%
CC(C(=O)O)C(C)C(=O)Nc1ccccc1 (configuration not stated)	33.9%	6.15%	11.1%	24.4%	1.5%	28.4%
CC(C)C1=CC(=O)C(C)(C2=NC(C)(C)CO2)c2ccccc21 (configuration not stated)	-0.1%	-9.35%	4.4%	22.7%	-10.5%	5.3%
COc1ccc(C(=O)Nc2c(N)ncnc2N)cc1	16.8%	73.7% (active)	35.1%	-3.6%	16.5%	15.1%
[O-]/[N+](=C\c1ccc(Cl)cc1)c1ccccc1	-11.2%	-14.1%	-21.1%	-8.85%	-18.9%	-7%
O=C(Nc1ccccc1)OC1CCCC12CC2 (configuration not stated)	8.7%	4.9%	-16.1%	-4.8%	-2.25%	23.1%
C/C(O)=C(/C=N/C(N)=S)C(N)=O	-3.05%	14.2%	7.1%	22%	10.2%	15.5%
N/N=C1\C(=O)N(Cc2ccccc2)C(=O)C1C(=O)NCc1ccccc1 (configuration not stated)	7.5%	13.8%	3.4%	-36.8%	19.4%	3.5%
O=NN(CCCl)C(=O)N(C1CCCCC1)C1CCCCC1	8.5%	-3.95%	12.1%	3.35%	5%	27.7%
CC1=CC(=O)c2c(C=O)c(O)c(O)c(C(C)C)c2C1=O	91% (active)	93.4% (active)	91.8% (active)	91.1% (active)	91.2% (active)	90.8% (active)
O=C(O)C1OCOC2C(CO)OCOC12 (configuration not stated)	11.8%	-5.35%	17%	-29.9%	-3.6%	11.1%
COC(=O)c1ccc(F)cc1	-53.9%	-25.9%	-25.5%	-1.45%	-51.6%	-46.3%
CCN(CCO)CC(=O)c1ccc(Cl)c(Cl)c1	0.2%	-12.5%	-6.95%	-13.8%	16.1%	-0.9%
COc1cc(Cl)ccc1NC(=O)Oc1ccc(C=O)cc1OC	3.8%	10.2%	6.75%	9.85%	17.9%	10.8%
C=CCCCCCCCCC(=O)N/N=C/c1ccc(NC(C)=O)cc1	10.2%	6.55%	7.1%	3%	11.8%	7.1%
COc1ccc(/C=C2\N=C(c3ccccc3)N(Nc3nnc(NN4C(=O)/C(=C/c5ccc(OC)cc5)N=C4c4ccccc4)c4ccccc34)C2=O)cc1	-9.4%	-10.3%	1.65%	8.7%	-21.4%	4.35%

Compound	growth inhibition [1]	growth inhibition [2]	growth inhibition [3]	growth inhibition [4]	growth inhibition [5]	growth inhibition [6]
NC(=S)N/N=C\CC(O)(C(F)(F)F)C(F)(F)F	-16.7%	-19.2%	-7.45%	0.5%	7.1%	-2.3%
CCCCCCCCCCCCOc1ccccn1	-11.2%	-33.6%	-7.65%	-7.45%	-11.6%	-4.55%
C[C@]12CCC(=O)CC1CCCC2=O (some centres not stated)	9.9%	-10.8%	6.4%	24.1%	-6.7%	19.8%
CC(=O)c1c(O)c(Nc2ccccc2)cc2nc3ccccc3nc12	-4.45%	3.95%	-0.4%	-10.3%	-8.75%	-23.3%
O=C(Cc1ccccc1)Nc1ccc([N+](=O)[O-])cc1Cl	4.95%	16.1%	23.4%	2.1%	6.5%	38.1%
O=c1c2ccccc2n2c(-c3ccccc3O)nnc2n1-c1ccccc1	6.5%	14.8%	35.1%	26.2%	6.6%	18.2%
CCOC(=O)C(C(C)=O)C(c1ccc(N(C)C)cc1)C(C(C)=O)C(=O)OCC (configuration not stated)	8.75%	-7%	7.75%	-6.2%	-4%	9.45%
CCOC(=O)C(NC(=O)NCc1ccc(F)cc1)C(F)(F)F (configuration not stated)	-46.7%	2.2%	-31.5%	19.4%	51.9%	-43.1%
Cc1ncc(-c2ccccc2)o1	-20.2%	-21.2%	-1.75%	-7%	-19.9%	-15.7%
COC1(c2ccccc2)OC(=O)C(C)(C)c2ccccc21 (configuration not stated)	-5.1%	7.65%	14.2%	22.1%	13.9%	3.55%
O=C(O)c1cc(C(=O)O)nc(C(=O)O)c1	-23.9%	-12.1%	-16.1%	-29.9%	5.7%	-0.6%
NC(=O)NCc1ccc(CNC(N)=O)cc1	11.3%	15.1%	-2.9%	-61.5%	3.25%	3.35%
O=C(O)c1cc(/C=C/c2ccccc2)ccc1[N+](=O)[O-]	-11.2%	25.5%	7.5%	-33.6%	-5.8%	-3.1%
C/C(CCc1cnc2ccccc2c1)=N/NC(N)=O	69.2%	27.5%	85.7% (active)	37.8%	67.3%	95.6% (active)
CC(=O)c1cc(Cl)ccc1OCC(O)CNc1ccc(Cl)cc1C(=O)c1ccccc1 (configuration not stated)	17.6%	37.6%	10.3%	34%	-3.85%	7.15%
COC1(OC)C(c2ccc(Cl)cc2)C(C#N)(C#N)C1(OC)OC (configuration not stated)	-7.25%	-13.2%	-14.2%	-48.4%	-1.15%	-7.45%
Cc1ccc2c(c1)C(C)(C)C(C)C2(C)C (configuration not stated)	-3.05%	-8.2%	-13.8%	-19.9%	9.25%	21.3%
NS(=O)(=O)/C=C(\Cl)c1ccccc1	1.7%	2.15%	2.95%	-16.6%	12.2%	-0.55%
CCCCCCCCS(=O)(=O)NC	0.95%	-9.8%	-8.75%	-10%	16.4%	5.7%
CCOC(=O)C(C)(C)c1ccc(OC)cc1	-14.2%	-3.6%	-8.6%	-18.9%	2.6%	-16.2%
Cc1ccc2c(c1)[n+]([O-])c1c3ccccc3[nH]c1[n+]2[O-]	63.2%	23%	22.9%	25.7%	15.2%	26.4%
